Each structure is given as a SMILES string. Where a name gives a salt, the structure may show the parent alone.

For the assay, the system named is Danio rerio larvae (5 dpf). The assay can be described thus: 1-h baseline activity (% time moving, periods 1-6) minus DMSO control (percentage points); higher = more locomotor activity than DMSO larvae. The settings on record: 10 µM; exposure time: 3 h pre-incubation + 3 h imaging. As to the method:
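Wild-type 5 dpf zebrafish larvae (n=48 per drug, 96-well plates, 28.5 °C) were exposed to Tocris FDA-approved library compounds at 10 µM (0.1% DMSO) for 3 h before and 3 h during imaging. Images were taken every 6 s during visual and acoustic stimuli, and larvae were tracked with Z-LaP Tracker. Each measure is the treated-group mean minus the DMSO control mean (n=844), in percentage points. This mapping covers compounds with 5-character plate codes.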
With `COc1ccc(C(CN(C)C)C2(O)CCCCC2)cc1` (stereo unspecified) [Venlafaxine hydrochloride], the 1-h baseline activity is -22.8.

Source of the values: the supplement of paper PMC9950053.
